Test results: PubChem BioAssay (Tox21)
Inconclusive results are not listed. A number with no mark means an inactive call. Calls follow the shape of the full dose curve.

Assay: qHTS assay to identify small molecule agonists or antagonists of the thyroid stimulating hormone receptor (TSHR) signaling pathway - wild type cell line counter screen (AID 1259384)
Details: HEK293 wild type, cAMP HTRF counter-screen; series mostly up to 92.4 µM; cAMP activity change: at the top concentration
Text: U.S. Tox21 Program National Center for Advancing Translational Sciences [NCATS] NIH Chemical Genomics Center [NCGC] U.S. Environmental Protection Agency [EPA] National Institutes of Environmental Health Sciences [NIEHS] National Toxicology Program [NTP] U.S. Food and Drug Administration [FDA] Tox21 Assay Overview: TSHR is the receptor for thyrotropin (thyroid stimulating hormone or TSH), a member of the glycoprotein hormone family. TSH is released by the anterior pituitary gland and is the main regulator of thyroid gland growth and development. Upon binding circulating thyrotropin, a G-protein signal cascade activates adenylyl cyclase and […] cAMP concentration is increased. cAMP is a key second messenger involved extensively in cellular signal transduction pathways associated with the majority of G-protein coupled receptors (GPCRs). The activation of these GPCRs by neurotransmitters, lipids, nucleotides, peptides and hormones results in the activation or the inhibition of plasma membrane-bound adenylate cyclase through heterotrimeric G-proteins. A cell-based TSHR-Hek293 assay can be used to identify TSHR agonists. To eliminate the false positive compounds identified from screening a cell-based TSHR-Hek293 cell line, cAMP assay in a wild type Hek293 cells was used as a counter screening.
Tox21 Assay Protocol Summary: Hek293 cells (wild type) were dispensed at 800 cells/4 uL/well in 1536-well white plates using a Multidrop dispenser. After the assay plates were incubated at a 37 C/5% CO2 incubator for 18 hrs, 23 nL of compounds dissolved in DMSO, positive controls or DMSO only was transferred to the assay plate by a pin tool, followed by 1 ul medium containing Ro20-1724. After 30 min of incubation at room temperature, 2.5 ul/well of cAMP-d2 and 2.5 ul/well of anti-cAMP-cryptate were added respectively into the assay plates using a Flying Reagent Dispenser. The plates were incubated at room temperature for 1 hr. The fluorescence intensity in the plates was measured using an Envision plate reader. Each test compound was measured at 15 concentrations and in triplicates.
% is scaled to controls: 0 for no effect and ±100 for the full control effect.

SMILES	cAMP activity change
COP(=S)(OC)Oc1c(Cl)cc(C)cc1Cl	-1.47%
Cc1cccc(C#N)c1	-0.859%
COC(=O)C(C)Oc1ccc(Oc2ccc(Cl)cc2Cl)cc1 (stereo not given)	-2.36%
CNC(=O)N(C)c1nc2ccccc2s1	5.91%
CC1=C(C(=O)Nc2ccccc2)S(=O)(=O)CCO1	-0.41%
O=C1OC(c2ccc(O)c(S(=O)(=O)O)c2)(c2ccc(O)c(S(=O)(=O)O)c2)c2c(Br)c(Br)c(Br)c(Br)c21	-3.67% [at 42.5 µM, stronger effect = higher value]
O=C(N[C@H]1CN2CCC1CC2)c1cc2ccoc2cn1	-1.39%
Fc1ccc(C2(Cn3cncn3)OC2c2ccccc2Cl)cc1 (stereo not given)	-0.244%
CCSC(=O)N(CC)C1CCCCC1	12.6%
C(CCOCC1CO1)COCC1CO1 (stereo not given)	0.405%
CC(N)=S	1.05%
CC(=O)CCc1ccc2c(c1)OCO2	4.74%
Cc1ncc(CNC(=O)N(CCCl)N=O)c(N)n1	2.5% [at 42.5 µM, stronger effect = higher value]
O=C(O)C(Br)CBr (stereo not given)	2.92%
CC1=NNC(=O)N(/N=C/c2cccnc2)C1	-3.52%
Cc1ncc2n1-c1ccc(Cl)cc1C(c1ccccc1F)=NC2	-4.97% [at 42.5 µM, stronger effect = higher value]
CC(Cl)(Cl)[N+](=O)[O-]	1.33%
C=CC1CC=CCC1 (stereo not given)	-0.758%
COc1cccc2c1cc([N+](=O)[O-])c1c(C(=O)O)cc3c(c12)OCO3	2.16%
CN1C[C@@H](NS(=O)(=O)N(C)C)C[C@@H]2c3cccc4c3c(cn4C)C[C@H]21	-3.3% [at 42.5 µM, stronger effect = higher value]

SMILES	cAMP activity change
Fc1cc(Br)ccc1CBr	-1.51% [at 42.5 µM, stronger effect = higher value]
COc1ccc2c(c1OC)CN1CCc3cc4c(cc3C1C2)OCO4 (stereo not given)	-2.84% [at 42.5 µM, stronger effect = higher value]
CCCCP(CCCC)CCCC	2.09%
CCOP(=S)(OCC)Oc1ncn(-c2ccccc2)n1	6.37%
C=CCC1=C(C)[C@@H](OC(=O)[C@@H]2[C@@H](C=C(C)C)C2(C)C)CC1=O	0.0242%
BrCCCCCCBr	6.08%
CCC#N	1.46%
c1cc[c]([Hg][c]2ccccc2)cc1	-0.176%
O=C1CN2CCOC2(c2ccccc2Cl)c2cc(Cl)ccc2N1 (stereo not given)	-1.49% [at 42.5 µM, stronger effect = higher value]
c1ccc(N2CCNCC2)cc1	1.66% [at 42.5 µM, stronger effect = higher value]
CC(C)CP(=S)(S)CC(C)C	-0.11%
O=C(CCN1CC1)OCC(CO)(COC(=O)CCN1CC1)COC(=O)CCN1CC1	0.726%
CCOP(=S)(OCC)SCSc1ccc(Cl)cc1	-3.18%
OCCSCSCCO	-13%
O=[N+]([O-])c1ccc2c3c(cccc13)CC2	-0.0732%
C#C[C@]1(O)C=C[C@H]2[C@@H]3CCC4=CC(=O)CC[C@@H]4[C@H]3CC[C@@]21CC	-0.44% [at 42.5 µM, stronger effect = higher value]
OC(c1ccc(F)cc1)(c1cncnc1)c1ccccc1Cl (stereo not given)	-2.79%
OC(Cn1cncn1)(c1ccc(F)cc1)c1ccccc1F (stereo not given)	-6.29%
Cc1cnc[nH]1	-1.23%
CC(C)CC(N(C)C)C1(c2ccc(Cl)cc2)CCC1 (stereo not given)	-2.05% [at 42.5 µM, stronger effect = higher value]
